Consider 71 compounds from PubChem BioAssay AID2330 (Broad Institute, 2010).

About 2,800 (7.6%) of roughly 37,000 compounds were called active. About 1% were inconclusive and are not listed. Rule as the data show it: active = inhibition above about 80%; inconclusive = no clear call, values can overlap the other calls; inactive = below that. The list comes from a sample in which actives are over-represented; it also holds similar structures and randomly drawn compounds.

The nature of this assay: NOMO-1 AML cell viability reduction, primary screen, STK33 inhibitor project, CellTiter-Glo luminescence (AID 2330). The following applies: NOMO-1 AML viability, 72 h, stronger effect = higher value, concentration not given here.
Regarding `Cc1noc(C)c1S(=O)(=O)Nc1ccc2c(c1)C(=O)N([C@@H](C)CO)C[C@@H](C)[C@H](CN(C)C(=O)Nc1cccc3ccccc13)O2`, the inhibition is 7.46% (inactive).

As to `C[C@@H]1CN([C@@H](C)CO)C(=O)Cc2cc(NC(=O)Cc3ccccc3)ccc2O[C@@H]1CN(C)Cc1ccc(Oc2ccccc2)cc1`, the inhibition was 127% (active).

Turning to `Cc1noc(C)c1NC(=O)Nc1ccc2c(c1)CC(=O)N([C@@H](C)CO)C[C@@H](C)[C@@H](CN(C)Cc1ccc(Cl)c(Cl)c1)O2`, the inhibition was 58.1% (inactive).

On to `CNC[C@H]1Oc2ccc(NS(=O)(=O)c3ccc(F)cc3)cc2CC(=O)N([C@H](C)CO)C[C@H]1C`, for which the inhibition was -15.6% (inactive).

For `CC(C)NC(=O)N(C)C[C@@H]1Oc2ccc(NS(=O)(=O)c3cn(C)cn3)cc2C(=O)N([C@@H](C)CO)C[C@@H]1C`, the inhibition was 18.9% (inactive).

For the compound `O=C(Nc1ccccc1)Nc1cc(C2CC2)nn1-c1ccccc1`, the inhibition was 16.4% (inactive).

Regarding `C[C@H]1CN([C@@H](C)CO)C(=O)Cc2cc(NS(=O)(=O)c3ccccc3)ccc2O[C@H]1CN(C)Cc1ccc(C(=O)Nc2ccccc2N)cc1`, the inhibition is 141% (active).

For `CCOC(=O)c1nnn(-c2nonc2-n2cccc2)c1CN1CCOCC1`, the inhibition is 24.9% (inactive).

Turning to `C[C@H](CO)N1C[C@H](C)[C@@H](CN(C)Cc2ccc3c(c2)OCO3)Oc2c(NC(=O)C3CCOCC3)cccc2C1=O`, the inhibition was 20.1% (inactive).

In the case of `C[C@@H]1CN([C@@H](C)CO)C(=O)c2cc(NC(=O)Cc3ccccc3)ccc2O[C@H]1CN(C)Cc1ccc(Cl)c(Cl)c1`, the inhibition was 54.8% (inactive).

For the compound `Cc1noc(C)c1NC(=O)Nc1ccc2c(c1)CC(=O)N([C@H](C)CO)C[C@@H](C)[C@@H](CN(C)Cc1ccc(C(F)(F)F)cc1)O2`, the inhibition was 25.7% (inactive).

As for `COc1ccc(C(=O)CCC(=O)Nc2cccnc2)c(OC)c1`, the inhibition was 1.52% (inactive).

`N=c1n(CC(=O)c2ccc(Cl)c(Cl)c2)c2ccccc2n1Cc1ccccc1`: the inhibition was 92.6% (active).

`Cc1ccc(S(=O)(=O)Nc2ccc3c(c2)CC(=O)N([C@H](C)CO)C[C@@H](C)[C@H](CN(C)Cc2ccc(C(F)(F)F)cc2)O3)cc1`: the inhibition was 108% (active).

For the compound `Cc1ccc(S(=O)(=O)Nc2ccc3c(c2)CC(=O)N([C@@H](C)CO)C[C@H](C)[C@H](CN(C)Cc2ccc(C(=O)Nc4ccccc4N)cc2)O3)cc1`, the inhibition was 139% (active).

With `CCOC(=O)c1cc(=O)c2ccc(OCc3ccccc3)cc2o1`, the inhibition was 105% (active).

As to `COc1ccc(S(=O)(=O)Nc2ccc3c(c2)CC(=O)N([C@H](C)CO)C[C@@H](C)[C@@H](CN(C)C(=O)Nc2cccc4ccccc24)O3)cc1`, the inhibition was -1.33% (inactive).

On to `O=C(Nc1cccnc1)c1cc2c(s1)-c1ccccc1CC2`, for which the inhibition was 108% (active).

Consider `COc1cc(C2OC(c3cc(OC)c(OC)c(OC)c3)C(C)C2C)cc(OC)c1OC` (stereo unspecified), for which the inhibition is 7.55% (inactive).

Turning to `CC(C)(C)c1ccc(-c2[nH]nc(NC(=O)c3ccccc3Cl)c2Br)cc1`, the inhibition was 123% (active).

With `CC[C@]1(O)C[C@@H]2CN(CCc3c([nH]c4ccccc34)[C@@](C(=O)OC)(c3cc4c(cc3OC)N(C)[C@H]3[C@@](O)(C(=O)OC)[C@H](OC(C)=O)[C@]5(CC)C=CCN6CC[C@]43[C@@H]65)C2)C1`, the inhibition was 112% (active).

With `C[C@@H]1CN([C@@H](C)CO)C(=O)c2cc(NC(=O)Cc3ccccc3)ccc2O[C@@H]1CN(C)Cc1ccc(Oc2ccccc2)cc1`, the inhibition is 112% (active).

For the compound `CCc1cc(C(=O)OC)c(NC(=O)CC2Sc3ccc(C(F)(F)F)cc3NC2=O)s1` (stereo unspecified), the inhibition is 43.5% (inactive).

As for `C[C@H](CO)N1C[C@H](C)[C@@H](CN(C)Cc2ccc(Cl)c(Cl)c2)Oc2ccc(NS(=O)(=O)c3ccccc3)cc2C1=O`, the inhibition was 20.4% (inactive).

Take `COC(=O)c1sc(SC)c(-c2ccn(S(=O)(=O)c3ccc(Cl)cc3)n2)c1C`: the inhibition was -4.42% (inactive).

With `Cc1ccc(N(C(C)C(=O)Nc2ccc(F)c(Cl)c2)S(C)(=O)=O)cc1C` (stereo unspecified), the inhibition is 32.7% (inactive).

As for `COc1ccc(CN(C)C[C@@H]2Oc3ccc(NC(=O)Nc4cccc5ccccc45)cc3C(=O)N([C@H](C)CO)C[C@H]2C)cc1`, the inhibition was -6.53% (inactive).

Take `Cc1ccc(S(=O)(=O)N(C)C[C@H]2Oc3ccc(NC(=O)CCCCCC(=O)Nc4ccccc4N)cc3C(=O)N([C@H](C)CO)C[C@H]2C)cc1`: the inhibition was 19.8% (inactive).

With `C[C@@H]1CN([C@H](C)CO)C(=O)Cc2cc(NC(=O)CCN3CCOCC3)ccc2O[C@H]1CN(C)C`, the inhibition was 13.7% (inactive).

`O=C(Nc1ccccc1)C(=S)Nc1ccccc1`: the inhibition is 38.4% (inactive).

Turning to `C[C@H](CO)N1C[C@H](C)[C@@H](CN(C)Cc2ccc(Cl)c(Cl)c2)Oc2c(NC(=O)Nc3ccccc3)cccc2C1=O`, the inhibition was 59.3% (inactive).

For `CC(C)NC(=O)N(C)C[C@H]1Oc2c(NS(=O)(=O)c3ccc(Cl)cc3)cccc2C(=O)N([C@@H](C)CO)C[C@H]1C`, the inhibition was 12.1% (inactive).

For the compound `C[C@@H]1CN([C@H](C)CO)C(=O)c2cccc(NC(=O)NC3CCCCC3)c2O[C@H]1CN(C)Cc1ccc(C(F)(F)F)cc1`, the inhibition was 101% (active).

Turning to `C[C@H]1CN([C@@H](C)CO)C(=O)c2cccc(NC(=O)Nc3ccccc3)c2O[C@H]1CN(C)Cc1ccc(Oc2ccccc2)cc1`, the inhibition is 18.8% (inactive).

Regarding `COc1cccc2cc(C(=O)Nc3sc4c(c3C(N)=O)CCCCC4)c(=O)oc12`, the inhibition was 6.77% (inactive).

For the compound `C[C@@H]1CN([C@@H](C)CO)C(=O)c2cccc(NC(=O)NC3CCCCC3)c2O[C@@H]1CN(C)CC1CCCCC1`, the inhibition was 15.8% (inactive).

Regarding `CC(=O)c1cccc(NC(=O)CN(c2ccc(F)c(Cl)c2)S(C)(=O)=O)c1`, the inhibition was 13.8% (inactive).

For `O=C(c1cc2ccccc2oc1=O)N(Cc1ccc(F)cc1)Cc1ccco1`, the inhibition was -0.0617% (inactive).

As for `Cc1cc(C(=O)Nc2cccc3c2O[C@@H](CN(C)Cc2ccc(C(=O)O)cc2)[C@H](C)CN([C@@H](C)CO)C3=O)n(C)n1`, the inhibition is 0.233% (inactive).

As to `CCCN(Cc1cc2cccc(C)c2[nH]c1=O)S(C)(=O)=O`, the inhibition was 10.7% (inactive).

As to `C[C@@H]1CN([C@@H](C)CO)C(=O)c2cc(NC(=O)c3ccncc3)ccc2O[C@H]1CN(C)Cc1ccc(C(=O)O)cc1`, the inhibition is 19.8% (inactive).

As for `COc1cc([C@H]2OC[C@H]3[C@@H]2CO[C@@H]3c2cc(OC)c(O[C@@H]3O[C@H](CO)[C@@H](O)[C@H](O)[C@H]3O)c(OC)c2)cc(OC)c1O`, the inhibition was -2.62% (inactive).

As for `C[C@@H]1CN([C@@H](C)CO)C(=O)c2cc(NC(=O)Cc3ccccc3)ccc2O[C@@H]1CN(C)CC1CCCCC1`, the inhibition was 17.8% (inactive).

Regarding `CC(C)(C)c1ccc(OCC(=O)Nc2cccc(NC(=O)c3ccccc3)c2)cc1`, the inhibition is 25.3% (inactive).

With `C[C@H](CO)N1C[C@H](C)[C@H](CN(C)S(=O)(=O)c2ccc(Cl)cc2)Oc2c(NS(C)(=O)=O)cccc2C1=O`, the inhibition is 9.14% (inactive).

`C[C@@H]1CN([C@H](C)CO)C(=O)c2cc(NC(=O)C3CC3)ccc2O[C@@H]1CN(C)C`: the inhibition is -2.07% (inactive).

Take `C[C@@H]1CN([C@H](C)CO)C(=O)c2cccc(NC(=O)Nc3cccc4ccccc34)c2O[C@@H]1CN(C)Cc1ccccc1`: the inhibition is 47.5% (inactive).

For `C[C@H](CO)N1C[C@H](C)[C@H](CN(C)S(=O)(=O)c2ccccc2)Oc2c(NC(=O)CCCCCC(=O)Nc3ccccc3N)cccc2C1=O`, the inhibition was 68.1% (inactive).

`C[C@@H]1CN([C@@H](C)CO)C(=O)c2cc(NS(=O)(=O)c3cccs3)ccc2O[C@@H]1CN(C)S(=O)(=O)c1ccc(F)cc1`: the inhibition was 7.75% (inactive).

As to `COc1ccc(CN(C)C[C@H]2Oc3c(NC(=O)C4CC4)cccc3C(=O)N([C@@H](C)CO)C[C@H]2C)cc1`, the inhibition is -16.6% (inactive).

Turning to `Cc1ccccc1NC(=O)CSc1nnc(-c2ccc([N+](=O)[O-])cc2)n1C`, the inhibition is -7.25% (inactive).

As for `COC(=O)c1ccc(NC(=O)CSc2nc(-c3ccccc3)cc(=O)[nH]2)cc1`, the inhibition was 0.0616% (inactive).

As for `Cc1noc(C)c1S(=O)(=O)Nc1ccc2c(c1)C(=O)N([C@@H](C)CO)C[C@H](C)[C@H](CN(C)Cc1ccc(C(=O)Nc3ccccc3N)cc1)O2`, the inhibition is 104% (active).

Take `C/C=C(/C)C(=O)OC1Cc2c(ccc3ccc(=O)oc23)OC1(C)C` (stereo unspecified): the inhibition is 9.99% (inactive).

As for `Cc1ccc(S(=O)(=O)Nc2ccc3c(c2)CC(=O)N([C@@H](C)CO)C[C@H](C)[C@H](CN(C)Cc2ccccc2)O3)cc1`, the inhibition was 26% (inactive).

As to `C[C@@H]1CN([C@@H](C)CO)C(=O)c2cccc(NC(=O)Nc3ccc(F)cc3)c2O[C@@H]1CN(C)C(=O)Nc1ccccc1`, the inhibition is 35.8% (inactive).

Take `C[C@@H]1CN([C@H](C)CO)C(=O)Cc2cc(NC(=O)Nc3ccc(C(F)(F)F)cc3)ccc2O[C@H]1CN(C)Cc1ccc(-c2ccccc2)cc1`: the inhibition was 128% (active).

On to `COc1ccc(NC(=O)Nc2ccc3c(c2)CC(=O)N([C@H](C)CO)C[C@H](C)[C@H](CN(C)Cc2ccncc2)O3)cc1`, for which the inhibition was -3.73% (inactive).

In the case of `Cc1noc(C)c1NC(=O)Nc1ccc2c(c1)C(=O)N([C@H](C)CO)C[C@@H](C)[C@@H](CN(C)Cc1ccccc1)O2`, the inhibition is -0.997% (inactive).

As for `COC(=O)Nc1nc2ccc(Sc3ccccc3)cc2[nH]1`, the inhibition is 114% (active).

Consider `CCN1CCN(C(=O)N[C@@H](C(=O)N[C@@H]2C(=O)N3C(C(=O)O)=C(CSc4nnnn4C)CS[C@H]23)c2ccc(O)cc2)C(=O)C1=O`, for which the inhibition was 16.9% (inactive).

Take `C[C@@H]1O[C@@H](O[C@H]2[C@@H](Oc3cc(O)c4c(c3)O[C@H](c3ccc(O)cc3)CC4=O)O[C@H](CO)[C@@H](O)[C@@H]2O)[C@H](O)[C@H](O)[C@H]1O`: the inhibition was -11.7% (inactive).

In the case of `COc1cc(C(C)=O)ccc1OCC(O)Cn1nc(C)cc1C` (stereo unspecified), the inhibition was 10.2% (inactive).

For `Cc1nnc(SCC(=O)N2CCc3ccccc32)n1-c1ccccc1`, the inhibition is 10% (inactive).

Consider `S=c1nc2c(cnn2-c2ccccc2)c(Nc2ccccc2)[nH]1`, for which the inhibition was 12% (inactive).

`C[C@H]1CN([C@@H](C)CO)C(=O)c2cc(NC(=O)Cc3cn(C)c4ccccc34)ccc2O[C@H]1CN(C)CC1CCCCC1`: the inhibition was 15% (inactive).

`COc1ccc(NC(=O)Nc2ccc3c(c2)CC(=O)N([C@@H](C)CO)C[C@@H](C)[C@@H](CN(C)Cc2ccc(C(F)(F)F)cc2)O3)cc1`: the inhibition was 101% (active).

Take `Cc1ccc(S(=O)(=O)Nc2ccc3c(c2)C(=O)N([C@@H](C)CO)C[C@H](C)[C@@H](CN(C)S(=O)(=O)c2ccc(C)cc2)O3)cc1`: the inhibition is -8.16% (inactive).

For `C[C@@H]1CN([C@H](C)CO)C(=O)Cc2cc(NC(=O)Nc3ccc4c(c3)OCO4)ccc2O[C@H]1CN(C)Cc1ccc(C(F)(F)F)cc1`, the inhibition is 77% (inactive).

For the compound `O=C1C(=O)N(CCn2c3ccccc3c3nc4ccccc4nc32)c2ccccc21`, the inhibition was 119% (active).

For the compound `Cc1ccc(S(=O)(=O)N(C)C[C@@H]2Oc3ccc(NC(=O)Nc4ccc5c(c4)OCO5)cc3C(=O)N([C@@H](C)CO)C[C@@H]2C)cc1`, the inhibition is 45.7% (inactive).
